# ± gives the standard deviation of the averaged measurements.
# Test system: E. coli TESEC Mtb Alr
# Assay: growth (OD600 after 10 h); higher = more growth (less inhibition)
# Conditions: compound 0.1 mM
# Experimental: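 TESEC Mtb Alr E. coli, or the Alr+ wild-type control, in 384-well plates with Prestwick library compounds at 0.1 mM and 1% DMSO, across arabinose induction levels of 1E3 to 1E7 nM. Growth is read as OD600 after 10 h at 37 °C in triplicate biological replicates.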
# [1] = arabinose 1000 nM, raw OD600 reference: median of DMSO wells 0.294, cell-free background 0.041
# [2] = arabinose 10000 nM, raw OD600 reference: median of DMSO wells 0.264, cell-free background 0.041
# [3] = arabinose 100000 nM, raw OD600 reference: median of DMSO wells 0.201, cell-free background 0.041
# [4] = arabinose 1000000 nM, raw OD600 reference: median of DMSO wells 0.193, cell-free background 0.041
# [5] = arabinose 10000000 nM, raw OD600 reference: median of DMSO wells 0.146, cell-free background 0.041
Compound,growth [1],growth [2],growth [3],growth [4],growth [5]
C[N+](C)(C)CCCCCC[N+](C)(C)C [Hexamethonium dibromide dihydrate],0.27 ± 0.018,0.245 ± 0.0047,0.191 ± 0.022,0.1745 ± 0.00064,0.138 ± 0.0063
CCC1(c2ccccc2)C(=O)NCNC1=O [Primidone],0.296 ± 0.0094,0.255 ± 0.0076,0.201 ± 0.012,0.18 ± 0.0097,0.144 ± 0.0039
Cc1cc(C2CCCCC2)n(O)c(=O)c1 [Ciclopirox ethanolamine],0.04303 ± 5.8e-05,0.03957 ± 0.00035,0.0447 ± 0.00064,0.03987 ± 0.00012,0.0504 ± 0.00059
CC(C)OC(=O)CCC/C=C\C[C@@H]1[C@@H](CC[C@@H](O)CCc2ccccc2)[C@H](O)C[C@@H]1O [Latanoprost],0.05 ± 0.0017,0.0396 ± 0.0001,0.0525 ± 0.00065,0.04007 ± 0.00012,0.0545 ± 0.0034
O=C(O)CCC(=O)c1ccc(-c2ccccc2)cc1 [Fenbufen],0.232 ± 0.013,0.229 ± 0.0062,0.137 ± 0.0052,0.128 ± 0.0089,0.127 ± 0.0092
COc1ccccc1O [Guaiacol],0.314 ± 0.0073,0.2742 ± 0.0019,0.192 ± 0.012,0.203 ± 0.012,0.135 ± 0.0042
CCCOc1ccc2[nH]c(NC(=O)OC)nc2c1 [Oxibendazol],0.309 ± 0.021,0.269 ± 0.0059,0.213 ± 0.028,0.183 ± 0.0022,0.151 ± 0.0057
CC(=O)OCC(=O)[C@@]12OC3(CCCC3)O[C@@H]1C[C@H]1[C@@H]3CCC4=CC(=O)C=C[C@]4(C)[C@@]3(F)[C@@H](O)C[C@@]12C [Amcinonide],0.287 ± 0.066,0.272 ± 0.011,0.241 ± 0.059,0.242 ± 0.07,0.172 ± 0.011

# — the supplement of paper PMC9262897, “Low-cost anti-mycobacterial drug discovery using engineered E. coli” (Nature Communications, 2022)
